Our source for the AC50 values is publication PMC6792352, “Limited Chemical Structural Diversity Found to Modulate Thyroid Hormone Receptor in the Tox21 Chemical Library” (Environmental Health Perspectives, 2019).

SMILES strings stand for the structures. Counter-ions that a name gives are not always drawn.

In the assay the test system is thyroid hormone receptor (endogenous TRα and TRβ). More on the design: species or system GH3-TRE-Luc (rat pituitary); GH3-TRE-Luc luciferase reporter, antagonist mode against 1 nM T3, loss of signal, qHTS. The conditions noted are these: read-out: Average AC50 (uM) GH3-TRE-Antag, antagonist mode, 1 nM T3, no GH3 cytotoxicity hit.
As for `O=C1OC(OC(=O)c2cccnc2Nc2cccc(C(F)(F)F)c2)c2ccccc21` (centres unmarked) [Talniflumate], the half-maximal activity concentration (AC50) was 9.92 µM.

Consider `Nc1ccc(Br)cc1` [4-Bromoaniline], for which the concentration at half-maximal activity (AC50) is 47.9 µM.

Regarding `C=CCCCCCCCCC=O` [Undec-10-enal], the AC50 was 75.3 µM.

With `C1COC(NC(C2CC2)C2CC2)=N1` [Rilmenidine], the concentration at half-maximal activity (AC50) was 29.6 µM.

For `Oc1c(I)cc(I)c2cccnc12` [Iodoquinol], the concentration at half-maximal activity (AC50) worked out at 11.5 µM. The value for `NC(=O)Nc1ccc(Cl)c(Cl)c1` [3,4-Dichlorophenylurea] was 52.4 µM; that for `O=C(O)c1cccc(-c2noc(-c3ccccc3F)n2)c1` [Ataluren] was 10.8 µM; that for `CC/C=C(\C(=O)N[C@@H]1C(=O)N2C(C(=O)OCOC(=O)C(C)(C)C)=C(COC(N)=O)CS[C@H]12)c1csc(N)n1` [Cefcapene pivoxil hydrochloride] was 49.5 µM. For the compound `c1ccc2c(c1)ccc1ncccc12` [Benzo(f)quinoline], the AC50 is more than 90 µM. Take `CC(C)(C)c1ccccc1O` [2-tert-Butylphenol]: the AC50 came out at 84.6 µM.

With `Cc1ccccc1CO[C@@H]1C[C@@]2(C(C)C)CC[C@]1(C)O2` (racemic) [Cinmethylin], the AC50 was found to be 38.4 µM. For `CCC(=O)NCC[C@@H]1CCc2ccc3c(c21)CCO3` [Ramelteon], the AC50 came out at 39.2 µM. As to `CCOC(=O)c1c(N)sc2c1CCN(Cc1ccccc1)C2` [Tinoridine], the half-maximal activity concentration (AC50) was 37.8 µM. The value for `CCCCCCCCCCO[C@@H]1O[C@H](CO)[C@@H](O)[C@H](O)[C@H]1O` [Decyl beta-D-glucopyranoside] was 68.4 µM; that for `C[C@@H]1C[C@H]2[C@@H]3CCC4=CC(=O)C=C[C@]4(C)[C@@]3(Cl)[C@@H](O)C[C@]2(C)[C@@]1(OC(=O)c1ccco1)C(=O)CCl` [Mometasone furoate] was 16.9 µM; that for `O=C(N/N=C/c1ccccc1O)c1ccncc1` [Salinazid] was 20.5 µM. Turning to `CN1CCN2c3ncccc3Cc3ccccc3C2C1` (centres unmarked) [Mirtazapine], the half-maximal activity concentration (AC50) came to 15.4 µM.

Regarding `O=C(O)Cc1sc(-c2ccccc2)nc1-c1ccc(Cl)cc1` [Fentiazac], the half-maximal activity concentration (AC50) was more than 50 µM. As for `C[C@@H]1C[C@H]2[C@@H]3C[C@H](F)C4=CC(=O)C(Cl)=C[C@]4(C)[C@@]3(F)[C@@H](O)C[C@]2(C)[C@@]1(O)C(=O)CO` [Halometasone hydrate], the half-maximal activity concentration (AC50) came to 33.2 µM. Take `COC(C)(C)CCCC(C)C/C=C/C(C)=C/C(=O)OC(C)C` (centres unmarked) [Methoprene]: the AC50 amounted to 43.4 µM. Next, `CCN(CCCc1ccccc1)CCCc1ccccc1` [Alverine citrate]: 10.8 µM; `O=C1CCCCCCCCCCCC(=O)OCCO1` [1,4-Dioxacycloheptadecane-5,17-dione]: 47.7 µM; `COC(=O)[C@H]1[C@H]2C[C@@H]3c4[nH]c5cc(OC)ccc5c4CCN3C[C@H]2C[C@@H](OC(=O)/C=C/c2cc(OC)c(OC)c(OC)c2)[C@@H]1OC` [Rescinnamine]: 21 µM. Take `Cc1cc(C(C)(C)C)cc(C)c1CC1=NCCN1` [Xylometazoline hydrochloride]: the AC50 is 11 µM. With `O=C(N[C@H]1N=C(c2ccccc2F)c2cccc3c2N(CC3)C1=O)c1cc2ccccc2[nH]1` [Pranazepide], the concentration at half-maximal activity (AC50) was found to be 12.1 µM. Take `C=CC(=O)OCCOC(=O)CCC(=O)O` [4-[2-(Acryloyloxy)ethoxy]-4-oxobutanoic acid]: the AC50 was found to be 73 µM. For `CCC(=O)Nc1ccc(Cl)c(Cl)c1` [Propanil], the half-maximal activity concentration (AC50) is 92.4 µM. For `Cc1cc(-n2c(=O)[nH]c(=O)n(C)c2=O)ccc1Oc1ccc(S(=O)(=O)C(F)(F)F)cc1` [Toltrazuril sulfone], the concentration at half-maximal activity (AC50) amounted to 51.6 µM. In the case of `CC1=NC(C)OC1C` (centres unmarked) [2,4,5-Trimethyl-3-oxazoline], the AC50 is more than 90 µM. Regarding `COC(=O)[C@H]1[C@H]2C[C@@H]3c4[nH]c5cc(OC)ccc5c4CCN3C[C@H]2C[C@@H](OC(=O)COc2ccc(OC)cc2)[C@@H]1OC` [Mefeserpine], the AC50 came out at 21.6 µM. Consider `Cc1cccc(Oc2ccccc2)c1` [1-Methyl-3-phenoxybenzene], for which the half-maximal activity concentration (AC50) worked out at 82.5 µM. For `C[C@]12CC[C@@H]3c4ccc(O)cc4CC[C@H]3[C@@H]1C[C@@H](O)[C@@H]2O` [Estriol], the AC50 was more than 50 µM. Take `CCCCCCCCCCCCN` [1-Dodecanamine]: the AC50 came to 74.1 µM. As to `CC1(C)C(C=C(Cl)Cl)[C@@H]1C(=O)O[C@@H](C#N)c1ccc(F)c(Oc2ccccc2)c1` (some centres unmarked) [Cyfluthrin], the concentration at half-maximal activity (AC50) is 39.9 µM.

Take `CCCCCCCCCCCCCCn1cc[n+](C)c1` [1-Methyl-3-tetradecylimidazolium hexafluorophosphate]: the AC50 amounted to 68.5 µM. With `COc1cc([C@@H]2c3cc4c(cc3[C@@H](O[C@@H]3O[C@@H]5CO[C@@H](C)O[C@H]5[C@H](O)[C@H]3O)[C@H]3COC(=O)[C@H]23)OCO4)cc(OC)c1OP(=O)(O)O` [Etoposide phosphate], the AC50 came out at 21 µM. For the compound `COc1ccc(C(=O)c2ccccc2O)c(O)c1` [2,2'-Dihydroxy-4-methoxybenzophenone], the concentration at half-maximal activity (AC50) was more than 20 µM. Next, `c1ccc2sc(SN(C3CCCCC3)C3CCCCC3)nc2c1` [N,N-Dicyclohexyl-2-benzothiazolesulfenamide]: 33.2 µM.

A word on the AC50: it is the midpoint of the concentration-response curve, whichever way the signal moves.
